Source: PubChem BioAssay (NCI)
The panel holds about 83,000 compounds, 20% with a hit somewhere; the sample as a whole holds those more often.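 Method: cells in 96-well plates; compound added at one concentration; 48 h incubation; percent growth measured; values under 10 scored active.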 The source made the active and inactive calls.

What was measured:
Assay in all cases: NCI-60 one-dose screen, 48 h (100 = growth as untreated, 0 = no growth, -100 = all killed)
Conditions in all cases: 10 µM unless noted
[1] = tested on: HCT-15 colon
[2] = tested on: HT29 colon
[3] = tested on: SNB-19 CNS
[4] = tested on: U251 CNS
[5] = tested on: PC-3 prostate
[6] = tested on: SK-MEL-5 melanoma
[7] = tested on: UACC-62 melanoma
[8] = tested on: SK-MEL-2 melanoma
[9] = tested on: SN12C renal
[10] = tested on: TK-10 renal
[11] = tested on: ACHN renal
[12] = tested on: CAKI-1 renal
[13] = tested on: A498 renal
[14] = tested on: MOLT-4 leukemia
[15] = tested on: LOX IMVI melanoma
[16] = tested on: SK-MEL-28 melanoma
[17] = tested on: EKVX NSCLC
[18] = tested on: UO-31 renal
[19] = tested on: CCRF-CEM leukemia

Measured: growth

CCOC(=O)c1ccc2c(c1)nc(-c1ccc(OCc3ccccc3)c(OC)c1)n2-c1cc(C(C)(C)C)[nH]n1
inactive: [1] 59.4% | [2] 71.7% | [3] 105% | [4] 91.9% | [5] 55.5% | [6] 65.3% | [7] 84.3% | [8] 92.9% | [9] 85.8% | [10] 90.5% | [11] 72.1% | [12] 76.5% | [13] 72.3% | [14] 43.4%

CC12CCC3C4(C)COC(c5ccccc5Cl)OC4CCC3(C)C1CC(C1=CCOC1=O)O2 (configuration not stated)
inactive: [1] 41.2% | [2] 57.1% | [3] 78.7% | [4] 74.1% | [5] 47.9% | [7] 45.8% | [15] 58.6% | [16] 60.5% | [8] 77.4% | [17] 63.7% | [9] 70.2% | [18] 53.9% | [10] 94.9% | [11] 58.8% | [12] 56.1% | [13] 50.8% | [19] 66.8% | [14] 34.5%

C=C1C(=O)O[C@@H]2[C@@H]3O[C@@](C)(CC/C=C(\C)CCC[C@@H]2C)[C@H](O)C[C@@H]13
inactive: [1] 38.9% | [2] 32.3% | [3] 84.3% | [4] 56.4% | [5] 39.8% | [6] 48.2% | [7] 17.2% | [16] 80.5% | [17] 76.3% | [9] 47.3% | [18] 45% | [10] 32% | [11] 51.9% | [12] 39% | [13] 66.8% | [14] 16.8%

ClC(Cl)c1nc(-c2ccccc2)nc2cc(-c3ccccc3)nn12
inactive: [3] 55.7% | [4] 14.6% | [5] 35.4% | [6] 90.4% | [7] 62.8% | [16] 107% | [8] 103% | [17] 58.6% | [9] 72.1% | [18] 58.7% | [10] 21.6% | [11] 46.2% | [12] 50.6% | [13] 80.7% | [14] 101%
active: [1] 7.78% | [2] 2.11%

O=C1c2c(c3c4ccccc4n(CCCCCCBr)c3c3[nH]c4ccccc4c23)C(=O)N1O
inactive: [3] 24.2% | [4] 10.9% | [17] 19.8% | [10] 18.1%
active: [1] 7.75% | [2] -19.7% | [5] 4.24% | [6] -69.5% | [15] -70.2% | [8] -19.4% | [9] 8.36% | [18] 0.628% | [11] 4.33% | [12] -23.7% | [13] -9.63% | [19] 3.53% | [14] 0.344%

COc1cc(C(=O)/C=C/c2c(C)n([O-])c3ccc(C(F)(F)F)cc3[n+]2=O)cc(OC)c1OC
inactive: [1] 86.1% | [3] 90.9% | [4] 87.1% | [5] 91.8% | [7] 91.4% | [15] 88.4% | [16] 98.8% | [8] 95.5% | [17] 115% | [9] 88.3% | [18] 47.1% | [10] 42.4% | [11] 53.6% | [13] 115% | [19] 36.6% | [14] 65.4%
active: [2] 5.72% | [12] -11.9%

N=C(N)c1ccc(-c2ccc(-c3cncc4ccccc34)s2)cc1F
active: [1] -80.6% | [2] -91.7% | [3] -76.1% | [4] -92.3% | [5] -93.6% | [6] -99.1% | [7] -91.3% | [8] -40.4% | [17] -77% | [9] -93.1% | [18] -87.3% | [10] -91.2% | [11] -97.5% | [12] -87.5% | [14] -24.6%
inactive: [16] 85.7% | [13] 73.8%

CN1C(=O)N(C)C2C1NN=c1s/c(=C\c3cccnc3)c(=O)n12 (configuration not stated)
inactive: [1] 42.2% | [2] 49.1% | [3] 81.4% | [4] 90.2% | [5] 65.9% | [7] 68.6% | [15] 80.1% | [16] 81.5% | [8] 97.3% | [17] 89.6% | [9] 93.5% | [18] 66.5% | [10] 109% | [11] 92.3% | [12] 57.6% | [19] 79.8% | [14] 88.7%

CN(C)c1oc(C2OC2c2ccccc2)nc1C#N (configuration not stated)
inactive: [1] 106% | [2] 92.9% | [3] 83.2% | [4] 94% | [5] 101% | [7] 76.1% | [15] 99.3% | [16] 87.8% | [8] 99.4% | [17] 102% | [9] 95.1% | [18] 77.8% | [10] 129% | [11] 94.7% | [12] 93.7% | [13] 123% | [19] 86.1% | [14] 97.7%
